This excerpt belongs to a sample that is enriched for hits.
RE007 growth inh = qHTS Assay for Inhibitors of the HIV-1 protein Vpr; S. pombe RE007 Vpr strain, BacTiter-Glo ATP luminescence, 24 h; Potency, µM (highest dose often 92.2 µM), inactives show top-dose activity change, negative = less growth, usual class: inhibitors; 360,000 tested, 0.21% active; active = well fitted falling curve with a large enough effect; inconclusive = small, poorly fitted or top-dose-only effect; inactive = no such curve, though single readings can be large or run the other way; also: potency is read from the fitted curve at half-maximal effect; % is scaled to controls: 0 for no effect and ±100 for the full control effect; nearly all actives have a fitted effect of over 50% in size
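Fission yeast RE007 carrying one integrated HIV-1 vpr copy, seeded at OD 0.01 in PMG+AL medium with 23 nL pinned compound. Grown 24 h at 30 degrees; viability read by BacTiter-Glo luminescence after 5 min.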
Shiga inhibitor = A qHTS for Small Molecule Inhibitors of Shiga Toxin; 290,000 tested, 9.2% active; Vero cells, Shiga toxin protein synthesis inhibition reporter; AID 2315, 2010; inhibition, % at 38.7 µM; in the data active = inhibition mostly above about 28%, no sharp cut-off; inactive = mostly below about 43%; also: 0% is about no effect
Tb PYK inh = qHTS of Trypanosoma Brucei Inhibitors. TbPYK enzyme, Kinase-Glo Plus ATP luminescence, 45 min. 410,000 tested, 0.12% active. pyruvate kinase (Trypanosoma brucei), Q57TT1. Potency, µM (titrated, usually from 76.8 µM), for the others: at the highest dose activity, negative = inhibition, usual class: inhibitors; also: potency is read from the fitted curve at half-maximal effect; % is scaled to controls: 0 for no effect and ±100 for the full control effect; nearly all actives have a fitted effect of over 50% in size
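Screened from lowest to highest concentration, compounds were pinned into TbPYK/substrate mixtures, and ADP (130 uM final) was added. Plates sat at room temperature for 45 min prior to Kinase-Glo Plus detection by luminescence.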
Cycloheximide cs = Cycloheximide Counterscreen for Small Molecule Inhibitors of Shiga Toxin; max response, %; cell reporter, cycloheximide protein synthesis inhibition counterscreen; 300,000 tested, 12% active; in the data active = max response mostly above about 13%, no sharp cut-off; inactive = mostly below about 14%; also: read at 38.3 µM for the half of the compounds with a filed dose; 0% is about no effect
FBPA Giardia inh = qHTS Assay for Inhibitors of Fructose-1,6-bisphosphate Aldolase from Giardia Lamblia; purified Giardia FBPA; Potency, µM (top dose mostly 59.6 µM), for inactives: at the highest dose activity, negative = inhibition, actives largely listed as inhibitors; 290,000 tested, 0.71% active; AID 2451, 2010; also: potency is read from the fitted curve at half-maximal effect; % is scaled to controls: 0 for no effect and ±100 for the full control effect; nearly all actives have a fitted effect of over 55% in size
Target sequence (A8B2U2 whole entry, looked up): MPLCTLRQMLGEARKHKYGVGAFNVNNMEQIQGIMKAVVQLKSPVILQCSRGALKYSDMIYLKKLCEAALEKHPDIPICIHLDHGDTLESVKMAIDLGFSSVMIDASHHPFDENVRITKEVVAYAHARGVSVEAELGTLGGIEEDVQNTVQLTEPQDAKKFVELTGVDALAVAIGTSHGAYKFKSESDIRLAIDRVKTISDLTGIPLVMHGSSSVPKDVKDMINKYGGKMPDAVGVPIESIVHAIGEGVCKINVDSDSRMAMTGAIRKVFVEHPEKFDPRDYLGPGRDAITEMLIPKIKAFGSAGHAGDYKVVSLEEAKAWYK
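Giardia FBPA (40 nM reagent) was preincubated 10 min at RT with compound (up to 57.5 uM final), then substrate plus GAPDH/TPI/NAD/arsenate coupling system with diaphorase/resazurin was added; resorufin fluorescence (525/598 nm) was read after 20 min.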
LmPK inhibitor = qHTS Assay for Inhibitors of Leishmania Mexicana Pyruvate Kinase (LmPK); AID 1721, 2009; Potency, µM (doses to about 57.5 µM), for inactives: at the highest dose activity change, negative = inhibition, hits mostly inhibitors; 290,000 tested, 0.37% active; purified LmPK, Kinase-Glo ATP luminescence, 1 h; also: potency is read from the fitted curve at half-maximal effect; % is scaled to controls: 0 for no effect and ±100 for the full control effect
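Pyruvate kinase activity monitored as ATP production (luciferase luminescence). Conditions: 0.1 nM enzyme, 0.5 mM PEP, 0.1 mM ADP, 1 h, RT; normalized against uninhibited and no-enzyme wells.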
Active calls of the source: *; ? = inconclusive; · = no result shown; + = active, no number; [ ] = remark or other dose. Unless noted, calls follow the shape of the dose curve; as a rule, active = well fitted curve in the direction sought with a large enough effect; inconclusive = small, poorly fitted or top-dose-only effect, or another doubt; inactive = no such curve, though single readings can be large; an effect the other way counts as inactive or inconclusive.

SMILES	RE007 growth inh	Shiga inhibitor	Tb PYK inh	Cycloheximide cs	FBPA Giardia inh	LmPK inhibitor
COc1ccc(C2Nc3ccccc3NC3=C2C(=O)CC(C)(C)C3)cc1 (configuration not stated)	-6.4%	84.4*	30.3%	48.0*	-1.0%	2.2%
COc1ccccc1CNC(=O)[C@@H](NC(=O)C1CCN(C(=O)[C@@H]2CCCN2C(=O)OC(C)(C)C)CC1)C(C)C	-1.2%	9.2	1.3%	-2.0	-3.0%	-3.5%
CCc1ccc2[nH]cc(S(=O)(=O)c3ccc(C)c(C)c3)c(=O)c2c1	-5.4%	-4.3	-2.9%	-3.6	11.4%	1.5%
O=C(Nc1cccc(Cl)c1)c1cc(N=Nc2ccc([N+](=O)[O-])cc2Cl)ccc1O	-20.3%	4.6	?	9.3	-1.2%	14.1µM*
COc1cccc2oc(SC)cc(=O)c12	·	+	·	30.2	-10.2%[136 µM]	·
CCOc1ccc(S(=O)(=O)N(C(=O)c2ccncc2)c2ccc3oc(C)c(C(=O)OC)c3c2)cc1	·	·	-0.6%	·	·	·
Cn1c(COc2ccccc2O)[n+](C)c2ccccc21	·	4.4	-1.5%	-4.8	-2.4%	-0.8%
Cc1cc(C(=O)N/N=C/c2ccc3c(c2)OCO3)c2ccccc2n1	-8.4%	-6.3	-5.2%	-1.8	-1.0%	-1.0%
CCOC(=O)CN1C(=O)S/C(=C/c2ccc3c(c2)n(C)c(=O)n3C)C1=O	2.9%	43.9*	-2.8%	40.2*	0.8%	0.1%
Cc1cccc(C(=O)Nc2ccc(C(=O)c3ccccc3)cc2)c1	-17.2%	·	-3.7%	·	·	·
CC(C)c1nnc(NC(=O)c2sc3ccccc3c2Cl)s1	?	67.0*	-11.1%	29.2*	·	-1.8%
Cc1ccc(C(=O)Nc2ccc3c(c2)N(C)C(=O)c2ccccc2S3)cc1	·	·	-1.7%	·	·	·
CC1(C)NC(=O)N(CC(=O)N2CCN(S(=O)(=O)c3ccccc3C(F)(F)F)CC2)C1=O	0.4%	·	-0.7%	·	·	·
CCOC(=O)c1cnc(C(F)(F)F)nc1Oc1ccccc1	3.0%	20.0	-2.0%	0.8	0.8%	6.2%
CCC(=O)N1c2ccccc2CC1C(=O)NCCN1CCN(c2cc(Cl)ccc2C)CC1 (configuration not stated)	·	·	-8.1%	·	·	·
COc1ccc(/C(N)=N/OC(=O)CCCc2ccccc2)cc1OC	·	21.5	-12.0%	26.7*	-0.1%	2.6%
CCc1ccc2oc(-c3cccc(NC(=O)c4cc5ccccc5o4)c3)nc2c1	·	·	-7.5%	·	·	·
COc1cc(/C=C2/NC(=O)N(c3cccc(Cl)c3)C2=O)ccc1O	3.5%	22.8*	-8.3%	29.6	1.6%	2.0%
COc1cccc(NC(=O)c2sc3nc4n(c(=O)c3c2C)CCC4)c1	12.3%	68.9*	5.3%	48.8*	·	3.8%
O=C(Nc1cccc(C(=O)OCc2cc(=O)n3c4c(sc3n2)CCCC4)c1)c1cccc(F)c1	·	·	-2.3%	·	·	·
Cc1ccnc(NC(=O)CCc2c[nH]c3ccccc23)c1	-7.4%	90.7*	-2.7%	39.8*	·	1.2%
c1cc(CSc2nnc(-c3ccc4c(c3)OCO4)o2)ccn1	8.7%	87.6*	0.4%	43.7*	6.8%	0.7%
CN1C2CCC1CC(NC(=O)n1c(=O)[nH]c3ccccc31)C2 (configuration not stated)	·	·	-6.5%	·	·	·
O=C(Nc1ccc(NC(=O)c2cccs2)cc1)c1cccs1	4.8%	82.7*	2.4%	42.6*	2.9%	-4.0%
O=C(Nc1ccc(C2CC2(Cl)Cl)cc1)c1ccccc1Br (configuration not stated)	-16.7%	56.6*	14.0%	44.6*	-15.6%	1.3%
SMILES	RE007 growth inh	Shiga inhibitor	Tb PYK inh	Cycloheximide cs	FBPA Giardia inh	LmPK inhibitor
CCc1sc(C(=O)Nc2nccs2)cc1C	-24.0%	55.5*	-3.6%	57.2*	-7.8%	-2.1%
Cc1cc(C)c(C)c(OCC(=O)O/N=C(\N)c2ccccn2)c1	-26.0%	32.1	-3.8%	22.2	-1.4%	-0.7%
CN(C)c1ccc(C(=S)NC2CCCCC2)cc1	-3.4%	69.2*	-16.3%	24.5*	1.7%	3.8%
O=c1c2ccccc2cnn1Cc1n[nH]c(=S)n1-c1ccc(F)cc1	14.8%	11.5	?	1.4	-9.6%	0.7%
COc1ccc(-c2nc3cc(NC(=S)NC(=O)Cc4ccccc4)ccc3o2)cc1	7.2%	37.1	-14.3%	34.6*	0.3%	-0.5%
CC(C)CCNc1nc(N)c([N+](=O)[O-])c(N2CCCCCC2)n1	8.7%	-8.4	3.8%	10.5	-4.6%	13.0%
CN(CCc1cnn(C)c1)C(=O)CCc1nnc(CCCc2ccccc2)o1	11.3%	35.6*	2.9%	17.2*	-5.9%	-15.5%
O=C(Nc1nnc(CC(=O)N2CCOCC2)s1)C1COc2ccccc2O1 (configuration not stated)	-19.4%	-10.0	1.8%	-7.1	1.4%	-1.1%
Cn1c(NCc2ccccc2)nc2cc(-c3ccccc3)sc2c1=O	3.9%	·	0.1%	·	·	·
CCCCCc1ccc(C2=NNC(=O)CC2)cc1	24.3%	·	1.3%	14.3*	6.4%	4.5%
CCOC(=O)CC1c2cc(OCC)c(OCC)cc2CCN1C(=O)Nc1cccc(Cl)c1 (configuration not stated)	·	·	0.0%	·	·	·
Cc1ccc(O)c(-c2cc(C(=O)Nc3cccnc3)[nH]n2)c1	2.6%	79.8*	2.2%	31.1*	2.5%	-3.8%
N#Cc1cc2c(N)c(C(=O)Nc3ccccc3)sc2nc1N	·	90.2*	·	36.4*	?	2.7%
COc1ccc2nc(SCC(=O)NC3CCCCC3)[nH]c2c1	-11.5%	47.5	-4.7%	-1.0	-9.3%	5.7%
CCOn1c(=O)c(-c2cc3ccccc3o2)[n+]([O-])c2ccccc21	-17.2%	163.4*	-9.9%	47.3*	-2.3%	0.8%
C=C1/C(=C/C=C2\CCCC3(C)[C@@H]([C@H](C)/C=C/C=C/C(O)(CC)CC)CC[C@@H]23)C[C@@H](O)C[C@@H]1O (some centres not stated)	·	·	-1.4%	·	·	·
COC(=O)c1ccccc1NC(=O)c1sc(N)nc1C	-0.6%	12.8	2.3%	7.4	2.5%	4.8%
Clc1ccccc1-c1nnc(-c2cccnc2)o1	?	58.1	-2.1%	25.5*	1.0%	-1.5%
O=C(/C=C/c1ccc(Cl)cc1Cl)N1CCc2ccccc21	-7.4%	61.2*	-5.4%	31.7*	0.2%	-18.0%
COc1ccc(C2/C=C\CN(Cc3ccccc3)C(C)C(=O)N2Cc2ccc(F)cc2)cc1 (configuration not stated)	·	61.9*	·	36.2*	-4.0%	·
O=C(c1nc(-c2ccc(Cl)cc2)n2c1CCCCC2)N1CCN(c2ccccc2)CC1	·	·	-3.5%	·	·	·
CCC12CN3CC(C)(CN(C1)C3c1ccccc1C)C2=O (configuration not stated)	·	·	0.4%	·	·	·
O=C(/C=C/c1cccs1)Nc1ccc(Br)cn1	1.9%	59.8*	3.1%	43.0*	2.4%	-0.7%

From PubChem BioAssay
